Results filed as inconclusive are left out. A call without a number means that no potency is given here. A number with no mark means an inactive call. The source made the active and inactive calls. Calls come from the whole dose curve.
Experiment: Primary qHTS for Vero E6 cytotoxicity: counterscreen for inhibitors of SARS-S pseudo-typed particle cell entry (AID 1479150)
Settings: cell viability; series mostly up to 57.1 µM
In the case of `CN(C(=O)/C=C/c1ccoc1)[C@@H]1CC[C@@]2(O)[C@H]3Cc4ccc(O)c5c4[C@@]2(CCN3CC2CC2)[C@H]1O5`, the Potency was “inactive”.
For `CCCCCCCCCC(=O)OC1(c2ccc(Cl)cc2)CCN(CCCC(=O)c2ccc(F)cc2)CC1`, the Potency was “inactive”.
In the case of `C=C1/C(=C\C=C2/CCC[C@]3(C)[C@@H]([C@H](C)CCCC(C)(C)O)CC[C@@H]23)C[C@@H](O)C[C@@H]1O`, the Potency was “inactive”.
In the case of `CCOC(=O)Cc1ccc(-c2ccccc2)cc1`, the Potency was “inactive”.
In the case of `CC(C)c1nc(CN(C)C(=O)N[C@@H](CCN2CCOCC2)C(=O)N[C@H](CC[C@H](Cc2ccccc2)NC(=O)OCc2cncs2)Cc2ccccc2)cs1`, the Potency was “inactive”.
For `CC[C@H]1OC(=O)[C@H](C)[C@@H](O[C@H]2C[C@@](C)(OC)[C@@H](O)[C@H](C)O2)[C@H](C)[C@@H](O[C@@H]2O[C@H](C)C[C@H](N(C)C)[C@H]2O)[C@](C)(O)C[C@@H](C)CN(C)[C@H](C)[C@@H](O)[C@]1(C)O`, the Potency was “inactive”.
`Cc1cc(N)c2ccccc2[n+]1CCCCCCCCCC[n+]1c(C)cc(N)c2ccccc21` gave an activity change, negative = cytotoxicity of -0.518% [at 11.4 µM].
In the case of `Nc1nc(-n2cc(C(=O)O)c(=O)c3cc(F)c(N4CC(O)C4)c(Cl)c32)c(F)cc1F`, the Potency was “inactive”.
With `C=C[C@]1(C)C[C@@H](OC(=O)CSCCN(CC)CC)[C@]2(C)[C@H](C)CC[C@]3(CCC(=O)[C@H]32)[C@@H](C)[C@@H]1O` the Potency was “inactive”.
With `CCN(CC)Cc1cc(Nc2ccnc3cc(Cl)ccc23)ccc1O` the Potency was “inactive”.
For `C[C@H]1C[C@H]2[C@H]3CCC4=CC(=O)C=C[C@]4(C)[C@@]3(F)[C@@H](O)C[C@]2(C)[C@@]1(OC(=O)c1ccccc1)C(=O)CO`, the Potency was “inactive”.
With `CC1(C)C(/C=C/C=C/C=C/C=C2/N(CCCCS(=O)(=O)O)c3ccc4ccccc4c3C2(C)C)=[N+](CCCCS(=O)(=O)[O-])c2ccc3ccccc3c21` the Potency was “inactive”.
With `CN1C(CC(=O)c2ccccc2)CCCC1CC(O)c1ccccc1` (stereo not given) the Potency was “inactive”.
With `C=C1/C(=C/C=C2\CCC[C@]3(C)[C@@H]([C@H](C)CCCC(O)(C(F)(F)F)C(F)(F)F)CC[C@@H]23)C[C@@H](O)C[C@@H]1O` the Potency was “inactive”.
With `COC(=O)N[C@H](C(=O)N1CC2(CC2)C[C@H]1c1ncc(-c2ccc3c(c2)C(F)(F)c2cc(-c4ccc5nc([C@@H]6[C@H]7CC[C@H](C7)N6C(=O)[C@@H](NC(=O)OC)C(C)C)[nH]c5c4)ccc2-3)[nH]1)C(C)C` the Potency was “inactive”.
In the case of `CC[C@@]1([C@@H]2O[C@@H]([C@H]3O[C@@](O)(CO)[C@H](C)C[C@@H]3C)C[C@@H]2C)CC[C@H]([C@]2(C)CCC3(C[C@H](O)[C@@H](C)[C@@H]([C@@H](C)[C@@H](OC)[C@H](C)C(=O)O)O3)O2)O1` (stereo not given in full), the Potency was “inactive”.
With `CC1(COc2ccc(N3CCC(Oc4ccc(OC(F)(F)F)cc4)CC3)cc2)Cn2cc([N+](=O)[O-])nc2O1` (stereo not given) the Potency was “inactive”.
In the case of `CN(C)C/C=C/C(=O)Nc1cc2c(Nc3ccc(F)c(Cl)c3)ncnc2cc1OC1CCOC1` (stereo not given), the Potency was 10 µM (active).
In the case of `C=C(NC(=O)C(=C)NC(=O)c1csc(C2=N[C@H]3c4csc(n4)[C@H]4NC(=O)c5csc(n5)[C@H]([C@@](C)(O)[C@@H](C)O)NC(=O)[C@H]5CSC(=N5)C(=CC)NC(=O)[C@H]([C@@H](C)O)NC(=O)c5csc(n5)[C@]3(CC2)NC(=O)[C@H](C)NC(=O)C(=C)NC(=O)[C@H](C)NC(=O)[C@H](C(C)CC)N[C@@H]2C=Cc3c([C@H](C)O)cc(nc3[C@H]2O)C(=O)O[C@@H]4C)n1)C(N)=O` (stereo not given in full), the Potency was “inactive”.
With `CC(C)OC(=O)CCC/C=C\C[C@@H]1[C@@H](/C=C/[C@@H](O)COc2cccc(C(F)(F)F)c2)[C@H](O)C[C@@H]1O` the Potency was “inactive”.
With `COC[C@H]1C[C@@H](c2ncc(-c3ccc4c(c3)COc3cc5c(ccc6[nH]c([C@@H]7CC[C@H](C)N7C(=O)[C@@H](NC(=O)OC)C(C)C)nc65)cc3-4)[nH]2)N(C(=O)[C@H](NC(=O)OC)c2ccccc2)C1` the Potency was “inactive”.
In the case of `C=C1CC[C@H](O)CC1=C/C=C1\CCC[C@]2(C)[C@@H]([C@H](C)CCCC(C)(C)O)CC[C@@H]12`, the Potency was “inactive”.
With `CN(C)CC/C=C1\c2ccccc2CSc2ccccc21` the Potency was “inactive”.

Experiment: Confirmatory qHTS to identify inhibitors of SARS-CoV-2 cell entry (AID 1645844); note: nearly all actives have a fitted effect of over 45% in size
Settings: SARS-CoV-2 pseudotyped particle cell entry, luciferase; series mostly up to 57.2 µM
Method in brief: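 HEK293-ACE2 cells were pretreated 1 h with compound, then infected with MLV-based pseudoparticles bearing C-terminally truncated Wuhan-Hu-1 spike for 48 h at 37C; luciferase luminescence normalized to spike PP and bald PP wells.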
For `C=C1C/C(=C\C=C2/CCC[C@]3(C)[C@@H]([C@H](C)/C=C/C(C)C(C)C)CC[C@@H]23)[C@@H](O)C[C@@H]1O` (stereo not given in full), the Potency was 0.541 µM (active).
With `CC(C)OC(=O)[C@H](C)N[P@](=O)(CO[C@H](C)Cn1cnc2c(N)ncnc21)Oc1ccccc1` the Potency was 0.0108 µM (active).
With `CC[C@@]1(O)C(=O)OCc2c1cc1n(c2=O)Cc2cc3c([N+](=O)[O-])cccc3nc2-1` the Potency was 0.0175 µM (active).
In the case of `CC[C@H]1OC(=O)[C@H](C)[C@@H](O[C@H]2C[C@@](C)(OC)[C@@H](O)[C@H](C)O2)[C@H](C)[C@@H](O[C@@H]2O[C@H](C)C[C@H](N(C)C)[C@H]2O)[C@](C)(O)C[C@@H](C)CN(C)[C@H](C)[C@@H](O)[C@]1(C)O`, the Potency was 24.1 µM (active).
For `C=C[C@]1(C)C[C@@H](OC(=O)CSCCN(CC)CC)[C@]2(C)[C@H](C)CC[C@]3(CCC(=O)[C@H]32)[C@@H](C)[C@@H]1O`, the Potency was 3.04 µM (active).
For `CC(C)OC(=O)CCC/C=C\C[C@@H]1[C@@H](/C=C/[C@@H](O)COc2cccc(C(F)(F)F)c2)[C@H](O)C[C@@H]1O`, the Potency was 21.5 µM (active).
In the case of `COC[C@H]1C[C@@H](c2ncc(-c3ccc4c(c3)COc3cc5c(ccc6[nH]c([C@@H]7CC[C@H](C)N7C(=O)[C@@H](NC(=O)OC)C(C)C)nc65)cc3-4)[nH]2)N(C(=O)[C@H](NC(=O)OC)c2ccccc2)C1`, the Potency was 0.341 µM (active).

Reference: PubChem BioAssay (NCATS)
Potency is the fitted concentration of half-maximal effect.
